Sampled rows, rich in hits. Any-hit rate of the full collection: about 2.2%.
Beta cell apopt: inhibitors of cytokine-induced beta cell apoptosis, primary screen, luminescence | INS-1E cytokine-induced death, ATP luminescence, 48 h; percent of positive-control rescue, neutral wells zero | protection from apoptosis, % (concentration not given with the values) | hit rate 0.8% among 300,000;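 active = Every replicate reaches about 75%, or at least half do and their mean reaches it too, limit read from the data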;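 also: 0% = cytokine-treated negative control wells and 100% = positive control rescue; higher means more ATP so stronger rescue from cytokine killing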
CSC inhib: cancer stem cell viability inhibitors, primary screen, luminescence; cancer stem cell-like cells viability; inhibition, % at 7.5 µM; hit rate 1.1% among 300,000; AID 2717, 2010; in the data active = inhibition above about 75%; tested in HMLE shEcad cells
Calb FLC: C. albicans growth inhibition with fluconazole, primary screen, CaCi-2 strain, Alamar Blue fluorescence. C. albicans CaCi-2 (fluconazole-resistant clinical isolate) + fluconazole, 48 h. growth inhibition, % (no concentration beside the values). hit rate 0.57% among 300,000. AID 1979, 2009;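 active = growth inhibition above about 58% in most replicates, limit read from the data, passing the limit was not always enough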;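 also: all wells also contain fluconazole at 8 µg/ml as a sub-toxic cotreatment; 0% = median of DMSO wells and 100% = median of geldanamycin control wells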
PfHsp90 yeast 2: growth inhibition of PfHsp90-expressing yeast, primary screen, antimalarial PfHsp90 inhibitor project, S. cerevisiae, BacTiter-Glo luminescence, single point, set 2; BacTiter-Glo ATP, 48 h; yeast lacking PDR1 and PDR3 efflux regulators; hit rate 0.32% among 310,000; inhibition, % at 9.4 µM;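 active = every replicate shows inhibition above about 80%, whatever the replicate mean, limit read from the data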;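 also: 0% = DMSO neutral controls and 100% = 20 µM radicicol positive controls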
Shn3 3UTR inh: reduction of Shn3 3'UTR firefly luciferase signal, primary screen, Schnurri-3 inhibitor project, cell-based, Clone20 osteoblasts, set 2 | Clone20 osteoblast Shn3 3'UTR firefly luciferase, 24 h | inhibition, % at 12.5 µM | hit rate 0.52% among 360,000;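 active = mean inhibition of at least 75% with every replicate also reaching 75%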;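 also: 0% = median of neutral control wells and 100% = pilot-screen positive control compound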
The depositor's hits bear a star.

For Cc1ccc(Nc2nc(Cl)nc(NC(C)(C)C)n2)cc1 the results were CSC inhib 9, Calb FLC 94*, PfHsp90 yeast 2 -17 and Shn3 3UTR inh -116.
CN(C)S(=O)(=O)c1ccc(-c2csc(N/N=C/c3ccc(O)cc3)n2)cc1 was read as Beta cell apopt 14, CSC inhib 130*, Calb FLC 4, PfHsp90 yeast 2 10 and Shn3 3UTR inh 27.
Screening COc1ccc(C(=O)/C=C/c2ccc(OC)c(CN3CCOCC3)c2)cc1 returned Beta cell apopt -30, CSC inhib 15, Calb FLC 11, PfHsp90 yeast 2 -6 and Shn3 3UTR inh -38.
Screening CC(C)Cn1c(=O)c(C(=O)Nc2ccncc2)c(O)c2ccccc21 returned Beta cell apopt 19, CSC inhib 135*, Calb FLC -9, PfHsp90 yeast 2 106* and Shn3 3UTR inh 54.
`Cc1ccc(C(=O)Oc2ccc(Cl)c3cccnc23)cc1[N+](=O)[O-]` gave Beta cell apopt -8, CSC inhib 37, Calb FLC 19, PfHsp90 yeast 2 -19 and Shn3 3UTR inh 77.
Cc1ccc(Cn2c(O)c(N=O)c3ccccc32)cc1 was read as Beta cell apopt 4, CSC inhib 35, Calb FLC -6, PfHsp90 yeast 2 16 and Shn3 3UTR inh 14.
`COc1ccc(NC(=S)Nc2ccc3snnc3c2)cc1` gave Beta cell apopt -10, CSC inhib -5, Calb FLC 4, PfHsp90 yeast 2 109* and Shn3 3UTR inh -13.
`O=S1(=O)CCC(NS(=O)(=O)/C=C/c2ccccc2)C1` (configuration not stated) gave Beta cell apopt -1, CSC inhib -9, Calb FLC -3, PfHsp90 yeast 2 19 and Shn3 3UTR inh -15.
`Cc1ccc(NS(=O)(=O)c2ccc(C(=O)NC3CCN(Cc4ccccc4)CC3)cc2)cc1` gave Beta cell apopt 37, CSC inhib 9 and Shn3 3UTR inh 85*.
CCC(=NCc1ccc(Cl)c(Cl)c1)c1nc(-c2ccco2)oc1O was read as Beta cell apopt 5, CSC inhib 102*, Calb FLC -3, PfHsp90 yeast 2 -2 and Shn3 3UTR inh 42.
For CC(=O)C[C@H](O)CC(=O)[C@@H]1OC(=O)CCCCC/C=C/Cc2ccccc21 the results were Beta cell apopt -3, CSC inhib -10, PfHsp90 yeast 2 -10 and Shn3 3UTR inh 17.
For O=C(N/N=C/c1ccncc1)c1cc2ccccc2cc1O the results were Beta cell apopt -1, CSC inhib -8, Calb FLC 91*, PfHsp90 yeast 2 -18 and Shn3 3UTR inh 1.
For CCOc1ccccc1N(CC(=O)NCCc1ccccc1)C(=O)CCC(=O)Nc1ccccn1 the results were Beta cell apopt -8, CSC inhib -16, Calb FLC -8, PfHsp90 yeast 2 1 and Shn3 3UTR inh 73.
Screening CN(C)C1CCN(Cc2cc(COCc3ccccc3)c3cccnc3c2O)C1 (configuration not stated) returned Beta cell apopt 77*, PfHsp90 yeast 2 28 and Shn3 3UTR inh 88*.
`CC(=O)Nc1nc(-c2ccc([N+](=O)[O-])cc2)cs1` gave Beta cell apopt -2, CSC inhib -9, Calb FLC 19, PfHsp90 yeast 2 25 and Shn3 3UTR inh -26.
`CN(C)c1ccc(NS(=O)(=O)c2cc(Cl)ccc2Cl)cc1` gave Beta cell apopt 0, CSC inhib 24, Calb FLC 2, PfHsp90 yeast 2 -10 and Shn3 3UTR inh -21.
Cc1ccc(S(=O)(=O)c2ccc([N+](=O)[O-])cn2)cc1 was read as Beta cell apopt 105*, CSC inhib 100*, Calb FLC -6, PfHsp90 yeast 2 95* and Shn3 3UTR inh 95*.
`COc1cc(/C=C/c2ccc3cccc(O)c3n2)ccc1O` gave Beta cell apopt 20, CSC inhib 75*, Calb FLC -7, PfHsp90 yeast 2 -17 and Shn3 3UTR inh 22.
`CC12CCC(C(=O)Nc3nc4ccc(Br)cc4s3)(OC1=O)C2(C)C` (configuration not stated) gave Beta cell apopt 0, CSC inhib 6, Calb FLC inconclusive, PfHsp90 yeast 2 -2 and Shn3 3UTR inh -71.
For O=C(NC(=S)NNC(=O)c1ccc(Cl)cc1Cl)c1cccnc1 the results were Beta cell apopt -3, CSC inhib 14, Calb FLC 0, PfHsp90 yeast 2 4 and Shn3 3UTR inh -9.
COc1ccc2cc(C(=O)N/N=C/c3sc4ccccc4c3O)ccc2c1 was read as Beta cell apopt 92*, CSC inhib 147*, Calb FLC -6, PfHsp90 yeast 2 -49 and Shn3 3UTR inh 22.
`CC(C)(C)OC(=O)C[C@H]1C/C=C\C[C@H](CC(=O)N(CCO)Cc2ccccc2)C(=O)N[C@@H](Cc2ccccc2)COC1=O` gave Beta cell apopt -3 and Shn3 3UTR inh 10.
Screening O=C(Cc1ccc(F)cc1)N[C@@H]1c2ccccc2CC[C@H]1OCc1ccccc1 returned PfHsp90 yeast 2 2 and Shn3 3UTR inh 6.
Screening CC(=NNC(=S)N1CCN(c2ccccn2)CC1)c1ccccn1 returned PfHsp90 yeast 2 0 and Shn3 3UTR inh 4.
`C=CCn1cccc(/C=C/C(=O)c2ccc(C(C)(C)C)cc2)c1=S` gave Beta cell apopt 1, CSC inhib 111*, Calb FLC -30, PfHsp90 yeast 2 -8 and Shn3 3UTR inh 75.
`CC(C)(C)[C@H]1CCC(=O)N([C@H](CSc2ccccc2)Cc2ccccc2)CC1` gave Beta cell apopt 6, CSC inhib 139*, Calb FLC 2 and Shn3 3UTR inh 63.
`O=C(Cc1ccccc1)N/N=C/c1ccc([N+](=O)[O-])s1` gave Beta cell apopt 88*, CSC inhib 9, Calb FLC 1, PfHsp90 yeast 2 -6 and Shn3 3UTR inh 24.
Screening O=C(NCCc1ccc(Cl)cc1)c1cc(S(=O)(=O)N2CCCCC2)c[nH]1 returned Beta cell apopt -1, CSC inhib 4, Calb FLC 6, PfHsp90 yeast 2 20 and Shn3 3UTR inh 0.
`O=C(Nc1ccc(Cl)c(Cl)c1)Nc1nnc(CSc2ccccc2)s1` gave Beta cell apopt 100*, CSC inhib 44, Calb FLC 4, PfHsp90 yeast 2 -13 and Shn3 3UTR inh 58.
For CCC(CO)Oc1cc(NCc2ccc(Cl)cc2Cl)c2ncn(C(C)C)c2c1 (configuration not stated) the results were Beta cell apopt 7, CSC inhib 111*, PfHsp90 yeast 2 8 and Shn3 3UTR inh 2.
Screening Cc1ccc(-n2c(N)c(C(=O)Nc3ccccc3F)sc2=S)cc1C returned Beta cell apopt -2, CSC inhib 7, Calb FLC -3, PfHsp90 yeast 2 7 and Shn3 3UTR inh 10.
O=C(CCS(=O)(=O)c1ccccc1)Nc1ccc(Cl)cn1 was read as Beta cell apopt -2, Calb FLC 7, PfHsp90 yeast 2 15 and Shn3 3UTR inh -13.

High-throughput results (PubChem)
